The values that follow come from PubChem BioAssay (NCI).

This is part of a sample that, as a whole, favours compounds with a hit. Of some 83,000 tested, about 20% had one in any assay.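 Interpretation: 100, growth as untreated; towards 0, rising growth inhibition; 0, no net growth; 0 to -100, cell death. Compounds scoring below 10 were considered active.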 A number with no mark means an inactive call. Activity calls are given as the source filed them.

Some test systems named below: RPMI-8226 leukemia; OVCAR-4 ovarian; SK-OV-3 ovarian; IGROV1 ovarian; OVCAR-3 ovarian; HS 578T breast; NCI/ADR-RES ovarian; T-47D breast; BT-549 breast; MDA-MB-435 melanoma; SW-620 colon; MCF7 breast; HCT-116 colon; HCC-2998 colon; KM12 colon; OVCAR-8 ovarian; OVCAR-5 ovarian.
What all share (assay): NCI-60 one-dose screen, 48 h (100 = growth as untreated, 0 = no growth, -100 = all killed)
What all share (conditions): 10 µM unless noted

Regarding `OC(c1cc(C(F)(F)F)nc2c(C(F)(F)F)cccc12)C1CCCCN1` (stereo not drawn), the growth in the assay with RPMI-8226 leukemia was 80%; in the assay on OVCAR-4 ovarian, 56.7%; in the assay on SK-OV-3 ovarian, 78.7%; with IGROV1 ovarian it was 44.7%; in the assay with OVCAR-3 ovarian, 73.7%; in the assay with HS 578T breast, 62.4%. Moreover, the growth was 50.5% in the assay on NCI/ADR-RES ovarian; 75.2% with T-47D breast; 67.6% in the assay on BT-549 breast; 61.5% in the assay on MDA-MB-435 melanoma; 72.9% in the assay on SW-620 colon; 21.8% in the assay with MCF7 breast. The growth with HCT-116 colon is 44.7%; with HCC-2998 colon, 20.1%; in the assay with KM12 colon it was 32.7%.

In the case of `N#CCNc1ccccc1N`, the growth was 93.1% in the assay on OVCAR-8 ovarian; 109% in the assay with OVCAR-5 ovarian; 97.2% in the assay with OVCAR-4 ovarian; 84.5% in the assay with SK-OV-3 ovarian; 89.3% with IGROV1 ovarian; 101% with OVCAR-3 ovarian. Besides, the growth in the assay on HS 578T breast is 91.8%; with NCI/ADR-RES ovarian, 95.5%; in the assay on T-47D breast, 59.9%; with BT-549 breast, 87.2%; with MDA-MB-435 melanoma, 106%; in the assay on SW-620 colon, 100%. In addition, the growth is 88.8% in the assay on MCF7 breast, 85.3% in the assay on HCT-116 colon, 96.9% in the assay on HCC-2998 colon and 94% in the assay on KM12 colon.

Take `O=C(NCCc1ccccc1)C1CCC(=O)N1Cc1ccc(Br)cc1` (stereo not drawn): the growth is 94.4% in the assay with OVCAR-5 ovarian; 111% with OVCAR-4 ovarian; 101% with SK-OV-3 ovarian; 103% with IGROV1 ovarian; 116% with OVCAR-3 ovarian; 113% in the assay on HS 578T breast. Moreover, the growth was 107% in the assay on NCI/ADR-RES ovarian; 106% in the assay with T-47D breast; 107% in the assay on BT-549 breast; 110% in the assay on MDA-MB-435 melanoma; 97.5% with SW-620 colon; 102% in the assay on MCF7 breast. The growth in the assay on HCT-116 colon was 77.9%; in the assay on HCC-2998 colon, 108%; with KM12 colon, 106%.

For `Cc1c(C(N)=O)sc2c1c(=O)n(Cc1ccccc1)c1nnc(SCC(=O)Nc3ccc(Cl)cc3)n21`, the growth is 64.9% with OVCAR-5 ovarian; -80.2% (active) with OVCAR-4 ovarian; 24.8% with SK-OV-3 ovarian; 23.1% in the assay on IGROV1 ovarian; -3.77% (active) in the assay on OVCAR-3 ovarian; 6.54% (active) in the assay with HS 578T breast. In addition, the growth with NCI/ADR-RES ovarian was 82.2%; in the assay with T-47D breast it was -23.9% (active); in the assay with BT-549 breast it was 67.7%; in the assay on MDA-MB-435 melanoma, 40.7%; with SW-620 colon it was 35.6%; with MCF7 breast, 31.6%. Further, the results for the growth with HCT-116 colon, in the assay on HCC-2998 colon and in the assay with KM12 colon were 2.83% (active), 18.1% and 55.3%, respectively.

On to `O=C(NCCCO)c1cc(Cl)ccc1O`, for which the growth is 17.8% with OVCAR-8 ovarian; 45% in the assay with OVCAR-5 ovarian; 40.6% with SK-OV-3 ovarian; -14.9% (active) in the assay on OVCAR-3 ovarian; 19.3% in the assay with HS 578T breast; 95.8% in the assay with NCI/ADR-RES ovarian. Also, the growth in the assay on T-47D breast is 30%; in the assay on BT-549 breast, 19.2%; with SW-620 colon, 23.1%; in the assay with HCT-116 colon it was 10.9%; in the assay with HCC-2998 colon, 21.4%; in the assay on KM12 colon it was 14.5%.

As to `CCN(CC)c1ccc(C(O)C2=CC(=O)c3ccccc3C2=O)cc1` (stereo not drawn), the growth was -3.87% (active) in the assay on OVCAR-8 ovarian; -23.8% (active) in the assay on OVCAR-5 ovarian; 73.1% in the assay with SK-OV-3 ovarian; -42.7% (active) with IGROV1 ovarian; -77.2% (active) in the assay on OVCAR-3 ovarian; -10.6% (active) in the assay with HS 578T breast. The growth is 84.4% with NCI/ADR-RES ovarian; -60.6% (active) in the assay with T-47D breast; 23.6% with BT-549 breast; -42.7% (active) with SW-620 colon; 9.53% (active) in the assay on MCF7 breast; -9.43% (active) in the assay on HCT-116 colon. For the same molecule, the figures for the growth with HCC-2998 colon and in the assay with KM12 colon were -60.5% (active) and 1.59% (active), respectively.

Regarding `O=C(/C=C/c1ccccc1Cl)c1ccc(O)cc1`, the growth was 138% in the assay on OVCAR-5 ovarian; 63.3% in the assay with OVCAR-4 ovarian; 86% with SK-OV-3 ovarian; 80.5% with HS 578T breast; 97% with NCI/ADR-RES ovarian; 58.8% in the assay with T-47D breast. In addition, the growth was 55.8% in the assay on BT-549 breast; 25.1% in the assay on MDA-MB-435 melanoma; 40.9% in the assay on SW-620 colon; 15% with MCF7 breast; 13.3% in the assay with HCT-116 colon; 113% in the assay with HCC-2998 colon. Moreover, the growth with KM12 colon was 6.77% (active).

Consider `COc1ccc2nc3cc(Cl)ccc3c(Nc3cc(C(C)C)c(O)cc3C)c2c1`, for which the growth in the assay with OVCAR-8 ovarian was 50.4%; in the assay on OVCAR-5 ovarian, 68.7%; in the assay with OVCAR-4 ovarian it was 30.2%; in the assay with SK-OV-3 ovarian it was 63.3%; in the assay on HS 578T breast it was 65.5%; in the assay with NCI/ADR-RES ovarian, 38%. Further, the growth with T-47D breast was 13.9%; in the assay with BT-549 breast, 57%; in the assay on MDA-MB-435 melanoma it was 30.8%; in the assay on SW-620 colon it was 21.8%; with MCF7 breast it was 15.5%; in the assay on HCT-116 colon, 1.48% (active). The results for the growth in the assay with HCC-2998 colon and with KM12 colon were 37.5% and 8.35% (active), respectively.

Turning to `Cc1nn(-c2ccccc2)c2nc(Cl)c(/C=C/C(=O)c3ccccc3)c(-c3ccccc3)c12`, the growth with OVCAR-5 ovarian is 103%; in the assay on OVCAR-4 ovarian it was 107%; with SK-OV-3 ovarian, 102%; in the assay with IGROV1 ovarian, 120%; in the assay on OVCAR-3 ovarian, 116%; in the assay with HS 578T breast it was 95.5%. For the same molecule, the growth was 105% in the assay with NCI/ADR-RES ovarian; 107% with T-47D breast; 87.9% in the assay with BT-549 breast; 103% in the assay with MDA-MB-435 melanoma; 112% in the assay with SW-620 colon; 96.1% in the assay with MCF7 breast. The growth in the assay on HCT-116 colon is 95.5%; in the assay with HCC-2998 colon, 103%; in the assay on KM12 colon it was 106%.

As to `Cc1nn(-c2ccccc2)c(Cl)c1C(CC(=O)c1ccc(Cl)cc1)CC(=O)c1ccc(Cl)cc1`, the growth with OVCAR-5 ovarian was 93.8%; in the assay with OVCAR-4 ovarian, 97.8%; in the assay with SK-OV-3 ovarian, 91.8%; in the assay with IGROV1 ovarian, 101%; with OVCAR-3 ovarian, 91.7%; in the assay on HS 578T breast, 97.3%. Also, the growth in the assay on NCI/ADR-RES ovarian was 90.2%; with T-47D breast, 85.8%; in the assay with BT-549 breast it was 85.6%; in the assay on MDA-MB-435 melanoma it was 90.9%; with SW-620 colon, 96.4%; in the assay with MCF7 breast, 92.7%. Moreover, the growth in the assay with HCT-116 colon is 75.4%; in the assay on HCC-2998 colon, 99.1%; in the assay with KM12 colon, 86.1%.

In the case of `CCOC(Cc1c(N)[nH]c(=S)[nH]c1=O)OCC`, the growth is 96.2% in the assay with OVCAR-8 ovarian; 93.9% with OVCAR-5 ovarian; 107% in the assay with SK-OV-3 ovarian; 104% in the assay with IGROV1 ovarian; 120% in the assay on OVCAR-3 ovarian; 120% in the assay with HS 578T breast. Also, the growth in the assay with NCI/ADR-RES ovarian was 102%; in the assay with T-47D breast, 99%; with BT-549 breast it was 102%; in the assay on SW-620 colon, 105%; in the assay with MCF7 breast, 96.8%; in the assay with HCT-116 colon it was 103%. The growth with HCC-2998 colon is 113%; in the assay on KM12 colon, 112%.
